About 7,900 targets were measured; listed, in parts, are those with a hit and a random draw of the rest. About 0.6% of all pairs of compound and target were hits.

The results in this text go back to the supplement of paper PMC10849652.

Chain of UniProt Q49A26 (Q49A26 whole entry, looked up): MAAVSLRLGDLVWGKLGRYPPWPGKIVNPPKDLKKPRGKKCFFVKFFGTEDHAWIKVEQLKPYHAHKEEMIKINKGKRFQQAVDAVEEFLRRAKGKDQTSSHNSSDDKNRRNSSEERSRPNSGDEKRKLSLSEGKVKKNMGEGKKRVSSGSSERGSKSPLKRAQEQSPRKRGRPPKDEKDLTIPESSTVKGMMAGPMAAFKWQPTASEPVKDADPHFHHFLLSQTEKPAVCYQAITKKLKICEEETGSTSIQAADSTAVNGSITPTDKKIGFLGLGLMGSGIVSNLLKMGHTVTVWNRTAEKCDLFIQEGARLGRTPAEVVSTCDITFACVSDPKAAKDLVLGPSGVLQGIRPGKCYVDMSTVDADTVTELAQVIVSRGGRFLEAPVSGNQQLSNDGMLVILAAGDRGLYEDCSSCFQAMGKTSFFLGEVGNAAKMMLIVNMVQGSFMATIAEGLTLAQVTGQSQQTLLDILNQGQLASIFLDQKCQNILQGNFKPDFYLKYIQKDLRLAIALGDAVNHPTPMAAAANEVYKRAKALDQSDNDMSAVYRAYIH
Chain of UniProt P13807 (P13807 whole entry, looked up): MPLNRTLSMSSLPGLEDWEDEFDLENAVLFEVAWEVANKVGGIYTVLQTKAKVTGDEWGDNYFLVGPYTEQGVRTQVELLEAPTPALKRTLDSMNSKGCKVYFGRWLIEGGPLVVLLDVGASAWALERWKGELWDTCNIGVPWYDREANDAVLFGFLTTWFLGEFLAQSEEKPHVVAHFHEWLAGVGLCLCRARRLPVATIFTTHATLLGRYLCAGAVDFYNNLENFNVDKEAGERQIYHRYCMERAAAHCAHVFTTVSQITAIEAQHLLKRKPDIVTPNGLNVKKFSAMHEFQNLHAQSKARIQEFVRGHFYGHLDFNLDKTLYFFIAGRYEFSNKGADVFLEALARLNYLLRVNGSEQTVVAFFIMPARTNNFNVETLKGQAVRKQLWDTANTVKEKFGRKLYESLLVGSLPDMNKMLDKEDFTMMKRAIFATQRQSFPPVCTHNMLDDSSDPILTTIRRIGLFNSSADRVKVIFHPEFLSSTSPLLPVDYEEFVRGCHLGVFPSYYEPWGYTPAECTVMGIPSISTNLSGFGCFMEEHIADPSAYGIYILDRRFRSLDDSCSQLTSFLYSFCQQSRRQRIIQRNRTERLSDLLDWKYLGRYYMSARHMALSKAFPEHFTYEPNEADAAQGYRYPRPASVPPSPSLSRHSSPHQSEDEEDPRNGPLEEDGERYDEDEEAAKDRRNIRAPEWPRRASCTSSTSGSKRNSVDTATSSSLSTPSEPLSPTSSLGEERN
Chain of UniProt Q9Y6M1 (Q9Y6M1 whole entry, looked up): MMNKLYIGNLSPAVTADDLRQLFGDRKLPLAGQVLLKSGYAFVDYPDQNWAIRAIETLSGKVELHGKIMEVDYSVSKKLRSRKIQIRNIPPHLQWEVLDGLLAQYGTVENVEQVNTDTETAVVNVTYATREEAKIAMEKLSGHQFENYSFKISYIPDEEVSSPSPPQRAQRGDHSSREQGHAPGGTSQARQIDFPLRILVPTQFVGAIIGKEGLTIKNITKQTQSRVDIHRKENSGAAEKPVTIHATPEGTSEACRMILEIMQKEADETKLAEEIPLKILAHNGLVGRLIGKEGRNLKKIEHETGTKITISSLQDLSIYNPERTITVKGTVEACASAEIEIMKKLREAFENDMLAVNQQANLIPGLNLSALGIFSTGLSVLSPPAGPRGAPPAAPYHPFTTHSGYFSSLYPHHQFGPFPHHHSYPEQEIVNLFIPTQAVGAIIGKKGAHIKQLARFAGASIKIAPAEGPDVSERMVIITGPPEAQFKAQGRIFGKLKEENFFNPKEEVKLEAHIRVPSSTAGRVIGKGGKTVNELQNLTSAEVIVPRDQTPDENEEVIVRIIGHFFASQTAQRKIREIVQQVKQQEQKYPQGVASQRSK
Chain of UniProt P31150 (P31150 whole entry, looked up): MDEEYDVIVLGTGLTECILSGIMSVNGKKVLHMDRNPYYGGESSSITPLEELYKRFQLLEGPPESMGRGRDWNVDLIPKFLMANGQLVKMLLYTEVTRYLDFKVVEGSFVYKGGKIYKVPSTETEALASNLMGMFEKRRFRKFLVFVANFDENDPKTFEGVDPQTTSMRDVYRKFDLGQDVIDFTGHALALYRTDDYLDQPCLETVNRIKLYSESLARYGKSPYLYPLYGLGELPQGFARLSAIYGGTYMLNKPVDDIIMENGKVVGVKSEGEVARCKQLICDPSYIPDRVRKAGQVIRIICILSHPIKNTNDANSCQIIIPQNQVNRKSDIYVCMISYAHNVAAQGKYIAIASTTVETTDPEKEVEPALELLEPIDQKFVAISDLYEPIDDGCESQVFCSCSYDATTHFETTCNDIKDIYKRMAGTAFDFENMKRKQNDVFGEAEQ
Chain of UniProt P36969 (P36969 whole entry, looked up): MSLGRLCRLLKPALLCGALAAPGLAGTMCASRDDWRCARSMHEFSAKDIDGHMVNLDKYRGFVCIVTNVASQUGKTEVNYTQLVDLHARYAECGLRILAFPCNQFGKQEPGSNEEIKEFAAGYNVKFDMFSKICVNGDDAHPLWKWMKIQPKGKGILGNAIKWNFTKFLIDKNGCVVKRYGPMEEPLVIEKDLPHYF
Chain of UniProt P07686 (P07686 whole entry, looked up): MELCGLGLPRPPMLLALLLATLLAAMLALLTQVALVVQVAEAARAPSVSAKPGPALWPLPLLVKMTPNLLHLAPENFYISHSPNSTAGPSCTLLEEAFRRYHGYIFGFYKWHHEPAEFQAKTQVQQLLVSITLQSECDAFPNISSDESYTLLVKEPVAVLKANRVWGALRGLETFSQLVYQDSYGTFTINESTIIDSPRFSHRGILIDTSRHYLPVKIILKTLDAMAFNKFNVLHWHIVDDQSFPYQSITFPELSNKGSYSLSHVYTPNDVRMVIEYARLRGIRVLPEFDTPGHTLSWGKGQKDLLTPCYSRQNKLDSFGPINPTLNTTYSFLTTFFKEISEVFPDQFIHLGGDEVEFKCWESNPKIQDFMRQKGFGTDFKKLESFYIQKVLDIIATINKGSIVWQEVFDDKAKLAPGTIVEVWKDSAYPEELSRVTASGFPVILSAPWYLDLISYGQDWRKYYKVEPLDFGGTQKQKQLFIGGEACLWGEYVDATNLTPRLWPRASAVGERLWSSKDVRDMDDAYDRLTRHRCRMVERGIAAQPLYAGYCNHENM
Chain of UniProt Q01628 (Q01628 whole entry, looked up): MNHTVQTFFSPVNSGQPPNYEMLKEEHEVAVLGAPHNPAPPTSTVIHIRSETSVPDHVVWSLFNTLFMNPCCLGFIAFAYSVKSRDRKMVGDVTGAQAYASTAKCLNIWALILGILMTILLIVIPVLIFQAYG
Chain of UniProt Q9UK99 (Q9UK99 whole entry, looked up): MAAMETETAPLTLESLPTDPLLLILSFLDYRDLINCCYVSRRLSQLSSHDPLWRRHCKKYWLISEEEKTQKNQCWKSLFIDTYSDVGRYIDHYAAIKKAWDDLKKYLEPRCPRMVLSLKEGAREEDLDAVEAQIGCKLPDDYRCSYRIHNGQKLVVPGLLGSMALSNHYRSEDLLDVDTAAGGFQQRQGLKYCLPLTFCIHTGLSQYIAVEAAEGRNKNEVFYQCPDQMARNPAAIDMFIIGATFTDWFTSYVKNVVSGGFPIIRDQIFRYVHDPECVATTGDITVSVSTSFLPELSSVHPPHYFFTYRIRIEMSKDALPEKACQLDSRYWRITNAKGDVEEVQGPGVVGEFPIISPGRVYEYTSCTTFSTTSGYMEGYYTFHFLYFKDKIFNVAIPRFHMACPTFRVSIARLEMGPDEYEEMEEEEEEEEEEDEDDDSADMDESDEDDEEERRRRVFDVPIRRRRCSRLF
Chain of UniProt P06280 (P06280 whole entry, looked up): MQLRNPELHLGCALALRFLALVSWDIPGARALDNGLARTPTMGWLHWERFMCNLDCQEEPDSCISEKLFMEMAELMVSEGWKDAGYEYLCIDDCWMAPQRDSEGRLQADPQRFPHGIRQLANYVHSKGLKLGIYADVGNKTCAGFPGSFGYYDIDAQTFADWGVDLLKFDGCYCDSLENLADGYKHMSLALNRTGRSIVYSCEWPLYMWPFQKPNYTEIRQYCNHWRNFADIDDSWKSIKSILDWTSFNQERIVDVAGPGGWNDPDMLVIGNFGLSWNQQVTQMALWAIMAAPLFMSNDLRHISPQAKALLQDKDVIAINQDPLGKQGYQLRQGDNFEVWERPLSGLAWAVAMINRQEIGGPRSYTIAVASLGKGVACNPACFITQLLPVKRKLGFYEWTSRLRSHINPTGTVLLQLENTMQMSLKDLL
Chain of UniProt P15586 (P15586 whole entry, looked up): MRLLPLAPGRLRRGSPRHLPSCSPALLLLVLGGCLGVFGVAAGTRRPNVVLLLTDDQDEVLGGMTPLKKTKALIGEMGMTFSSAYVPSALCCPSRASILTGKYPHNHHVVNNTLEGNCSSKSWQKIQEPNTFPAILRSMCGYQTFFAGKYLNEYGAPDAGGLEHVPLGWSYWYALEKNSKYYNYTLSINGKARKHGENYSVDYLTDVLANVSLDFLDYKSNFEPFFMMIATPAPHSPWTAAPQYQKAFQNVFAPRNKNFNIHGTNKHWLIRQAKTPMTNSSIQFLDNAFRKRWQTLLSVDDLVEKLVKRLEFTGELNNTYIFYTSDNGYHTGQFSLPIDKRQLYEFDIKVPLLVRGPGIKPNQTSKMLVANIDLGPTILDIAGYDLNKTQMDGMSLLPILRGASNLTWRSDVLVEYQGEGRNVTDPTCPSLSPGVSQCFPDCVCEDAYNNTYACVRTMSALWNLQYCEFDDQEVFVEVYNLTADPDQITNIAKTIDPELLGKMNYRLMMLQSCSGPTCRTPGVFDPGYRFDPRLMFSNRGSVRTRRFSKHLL
Chain of UniProt Q9H0R4 (Q9H0R4 whole entry, looked up): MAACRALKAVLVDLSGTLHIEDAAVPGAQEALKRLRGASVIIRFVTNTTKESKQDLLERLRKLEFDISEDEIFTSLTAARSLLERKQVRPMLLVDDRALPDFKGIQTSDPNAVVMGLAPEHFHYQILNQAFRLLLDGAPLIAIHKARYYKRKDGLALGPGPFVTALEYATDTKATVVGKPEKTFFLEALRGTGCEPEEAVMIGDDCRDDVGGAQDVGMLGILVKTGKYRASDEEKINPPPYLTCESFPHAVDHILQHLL

Compound in this assay: c1cn2cc(-c3ccc4cn[nH]c4c3)nc(Nc3ccc(N4CCOCC4)cc3)c2n1 [entospletinib]
The experiment in a line: log2 fold change, soluble protein after heating vs DMSO (PISA); higher = thermal stabilisation; K562 cells, 10 uM, 30 min; active = over 0.2 and 3.5 SD of the protein, either way, in both replicates (recomputed). The method, boiled down: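 For each measurement, 10 μM compound was applied for 30 min to K562 cells at 2×10^6 cells/mL. Aliquots were heated for 3 min across 48°C-58°C, pooled, and extracted in PBS with 0.5% NP-40 at 4°C; the supernatant after 21,000xg for 90 min was soluble protein. This was quantified by TMTpro 16plex LC-MS/MS with channel sums equalised, and thermal stability was reported relative to control samples from duplicates, on a log2 fold-change scale.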
As for FBXO3 (UniProt Q9UK99), the log2 fold change is 0.013 (inactive).
Then H2AFX (UniProt P16104), with -0.005 (inactive); and HDAC1 (UniProt Q13547), with -0.014 (inactive); and FIS1 (UniProt Q9Y3D6), with 0.038 (inactive).
Regarding GBE1 (UniProt Q04446), the log2 fold change was 0.039 (inactive).
On to IFITM3 (UniProt Q01628), for which the log2 fold change is 0.034 (inactive).
For FDFT1 (UniProt P37268), the log2 fold change is -0.019 (inactive).
As to GDI1 (UniProt P31150), the log2 fold change is 0.032 (inactive).
With FIZ1 (UniProt Q96SL8), the log2 fold change is 0.042 (inactive).
For FANCD2 isoform 1 (UniProt Q9BXW9), the log2 fold change was 0.002 (inactive).
For GNS (UniProt P15586), the log2 fold change was 0.002 (inactive).
Then GCLM (UniProt P48507), with 0.012 (inactive); and GTF3C4 (UniProt Q9UKN8), with -0.052 (inactive).
Turning to IGF2BP2 (UniProt Q9Y6M1), the log2 fold change was 0.24 (inactive).
For GID4 (UniProt Q8IVV7), the log2 fold change was -0.021 (inactive).
Then IFNGR1 (UniProt P15260), with -0.019 (inactive); and ICMT (UniProt O60725), with 0.303 (inactive); and HEXB (UniProt P07686), with -0.026 (inactive).
Then FDXR isoform 7 (UniProt P22570), with -0.032 (inactive); and GLS isoform 3 (UniProt O94925), with -0.055 (inactive); and HNRNPUL1 (UniProt M0R247), with -0.056 (inactive).
Then HADHA (UniProt P40939), with 0.01 (inactive); and HSD17B12 (UniProt Q53GQ0), with -0.015 (inactive); and GNL1 (UniProt P36915), with 0.028 (inactive).
For FECH isoform 2 (UniProt P22830), the log2 fold change is 0.471 (inactive).
As to GSK3B isoform 2 (UniProt P49841), the log2 fold change was -0.028 (inactive).
Take FIBP (UniProt O43427): the log2 fold change is 0.455 (inactive).
GLA (UniProt P06280): the log2 fold change is 0.017 (inactive).
With GLYR1 (UniProt Q49A26), the log2 fold change was 0.041 (inactive).
On to FBXO7 (UniProt Q9Y3I1), for which the log2 fold change was -0.009 (inactive).
For FOXO3 (UniProt O43524), the log2 fold change was -0.107 (inactive).
On to GPX4 (UniProt P36969), for which the log2 fold change is 0.02 (inactive).
GABARAPL1 isoform 2 (UniProt Q9H0R8): the log2 fold change is -0.041 (inactive).
GALNT2 (UniProt Q10471): the log2 fold change is -0.041 (inactive).
Regarding GATA1 (UniProt P15976), the log2 fold change is 0.102 (inactive).
For HDHD2 (UniProt Q9H0R4), the log2 fold change was -0.069 (inactive).
Regarding FEN1 (UniProt P39748), the log2 fold change is -0.051 (inactive).
Then GAK (UniProt O14976), with 0.371 (inactive).
To GYS1 (UniProt P13807) belongs 0.782 (active).
In the case of HIST2H2BF isoform 2 (UniProt Q5QNW6), the log2 fold change is 0.06 (inactive).
